# Measured values from PubChem BioAssay (NCI).
# About 83,000 compounds went through this panel and 20% of them were active in at least one assay; those are over-represented in the sample as a whole.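 Assay: single dose, 48 h. Readout: percent growth (0 = no net growth; negative = cell death). Active: <10.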 Values without a mark were called inactive. The source made the active and inactive calls.
# Assays:
# Test in all cases: NCI-60 one-dose screen, 48 h (100 = growth as untreated, 0 = no growth, -100 = all killed)
# Details in all cases: 10 µM unless noted
# [1] = system: SK-MEL-2 melanoma
# [2] = system: UO-31 renal
# [3] = system: TK-10 renal
# [4] = system: ACHN renal
# [5] = system: CAKI-1 renal
# [6] = system: A498 renal
# [7] = system: CCRF-CEM leukemia
# [8] = system: MOLT-4 leukemia
# [9] = system: EKVX NSCLC
# [10] = system: SN12C renal
SMILES,growth [1],growth [2],growth [3],growth [4],growth [5],growth [6],growth [7],growth [8],growth [9],growth [10]
CC(C)C(C)(C)C(=O)C(C)(C)C(C)(C)C,99.9%,95.5%,96.2%,99.3%,104%,83.9%,107%,110%,,
Cc1ccc(OC(=O)c2ccccc2)cc1,,97.2%,98.1%,117%,114%,95.6%,108%,104%,122%,109%
CCOC(=O)C(CCC#N)(CCC#N)C(=O)OCC,112%,95.2%,102%,109%,102%,,94.7%,97.3%,,105%
Clc1cccc(Cl)c1C1CSc2ccccc2N=C1c1ccccc1 (stereo unspecified),90.2%,55.3%,117%,76.8%,,124%,-12.9% (active),20.1%,,75.5%
O=C(O)c1ccc([N+](=O)[O-])cc1S(=O)(=O)O,95.9%,102%,99.3%,106%,110%,108%,81.2%,105%,,
ON1CCCC1,106%,95.5%,94%,109%,92.9%,97.5%,,81%,,102%
Nc1cccc2cccc(O)c12,,52.8%,83.7%,80%,101%,97.9%,52.8%,83%,94.6%,91%
O=C(Nc1ccccc1)c1ccco1,99.1%,86.1%,98.9%,107%,95.9%,,107%,93.5%,,109%
CCOC(=O)c1ccc(C(C)(C)C)cc1,,89.8%,103%,110%,101%,114%,113%,87.1%,114%,107%
N#CCCN1C(=O)CCC1C(=O)O (stereo unspecified),,101%,103%,101%,102%,98.9%,108%,-26.9% (active),112%,106%
O=S(=O)(OCCOS(=O)(=O)c1ccccc1)c1ccccc1,103%,83.2%,102%,105%,89.8%,,92.9%,93%,,97.1%
NC(=O)NCCO,108%,94.1%,96.5%,,95.2%,77.1%,85%,,,101%
CC(=O)c1cccc(NS(=O)(=O)c2ccc(C)cc2)c1,77.9%,77%,90.3%,106%,81.6%,,84%,73.9%,,89.1%
CCOC(=O)CO,,72.8%,109%,109%,96.5%,97%,102%,86.4%,95.6%,104%
CN(C)c1ccc(O)c2c1CC1CC3C(N(C)C)C(=O)C(C(N)=O)=C(O)C3(O)C(=O)C1=C2O (stereo unspecified),17.6%,23.6%,,35.5%,-3.07% (active),26.2%,44.9%,79.1%,,35.6%
Cc1ccc(C(C)C)c(OCC(=O)O)c1,118%,97%,107%,112%,110%,73.6%,96.8%,111%,,
CCCCNC(=O)c1ccc(OCC)cc1,,101%,105%,109%,100%,94.2%,94.9%,105%,103%,103%
COc1ccc(C2CC(c3ccccc3)=Nc3ccccc3S2)cc1 (stereo unspecified),85.6%,57.5%,113%,103%,84%,91.8%,85.2%,77.6%,,
Cc1nc(O)cc(=O)[nH]1,,72.8%,107%,107%,109%,96.2%,106%,103%,108%,109%
O=[N+]([O-])c1c(Cl)ncnc1Cl,110%,101%,107%,94.8%,,90%,,112%,,111%
O=C(CC(CC(=O)c1ccccc1)c1ccccn1)c1ccccc1,106%,68.6%,123%,97.8%,,94.2%,103%,102%,,92.6%
CC(=O)OC(C)c1cccc(C#N)c1 (stereo unspecified),110%,85.1%,110%,113%,101%,,,102%,,99.1%
CS(=O)(=O)c1ccc(/C=C\C(=O)O)cc1,109%,83.5%,101%,,98.2%,48.6%,101%,111%,,103%
CC(=O)c1cccc(N(C)S(=O)(=O)c2ccc(C)cc2)c1,94.2%,82.2%,90.4%,107%,101%,,,94.9%,,103%
O=Cc1ccc(Cl)c(Cl)c1,,80.1%,98%,103%,111%,83.3%,97.8%,106%,109%,110%
NC(=O)OCCO,100%,87.7%,98.8%,,99.6%,,99.5%,97.7%,,105%

SMILES,growth [1],growth [2],growth [3],growth [4],growth [5],growth [6],growth [7],growth [8],growth [9],growth [10]
Clc1ccc(-c2noc(/C=C\c3ccccc3)n2)cc1,,83.5%,115%,98.3%,96.1%,93.7%,,98.4%,,105%
CC(=O)NCNC(C)=O,,105%,115%,100%,102%,113%,93.3%,87.9%,,109%
O=C(O)Cc1ccc(Cl)cc1,,99.4%,107%,103%,,95.9%,132%,8.9% (active),79.2%,122%
C#CCSc1nnnn1-c1ccccc1,,91.1%,80.4%,70.2%,78.5%,40%,83.9%,87.9%,,
C=CCC(OC(C)=O)c1ccc(OC)c(OC)c1 (stereo unspecified),,90.4%,102%,99%,92.3%,110%,,-29% (active),107%,102%
CCOc1ccc(C(=O)NCC(C)C)cc1,,93.5%,97.8%,107%,101%,92.1%,103%,100%,106%,99.9%
S=c1nc(-c2ccccn2)c(-c2ccccn2)n[nH]1,,81.1%,98.6%,109%,110%,119%,97.2%,87.7%,,118%
C=CCC(OC(C)=O)c1ccc(C(C)C)cc1 (stereo unspecified),,84.9%,96.4%,108%,121%,87.3%,102%,105%,113%,
COc1ccc(/C=N/NC(=O)COCC(=O)N/N=C/c2ccc(OC)cc2)cc1,,92.5%,115%,97.2%,98.8%,85.6%,86.8%,98.3%,,99%
COc1cc(OC)c(NC(=O)C(Sc2nc(C)cc(C)c2C#N)c2ccccc2)cc1Cl (stereo unspecified),,102%,96.3%,85.8%,94.6%,111%,99.4%,90.9%,,98.5%
O=C(O)c1cccc(-n2ncc(Cl)c(Cl)c2=O)c1,,107%,154%,106%,98.6%,113%,98.3%,96.5%,,100%
NC(=S)N/N=C/c1ccc(Cl)cc1,,94.8%,106%,108%,,99.5%,,88.4%,,128%
Oc1ccc(N=Cc2ccc(OCc3ccccc3)cc2)cc1,,79.9%,99.3%,99.7%,98.1%,75.8%,82.4%,97.1%,,101%
C[n+]1cc2cc3c(cc2c2ccccc21)OCO3,,72%,92.8%,106%,102%,72.8%,57.5%,12.4%,,
CCCCCCCCNC(=O)C(C)C,,99.1%,98.5%,,99.1%,81.5%,102%,107%,99.9%,95.8%
O=C1NCC2CCCC1C2 (stereo unspecified),,92.7%,101%,111%,,133%,104%,,118%,101%
C=C1SC(=Nc2c(C)cccc2C)N(c2nc(Cl)nc(Cl)n2)C12CCCCC2,,75.6%,108%,,96.6%,113%,95.9%,95.5%,,107%
CCOC(=O)C(C#N)=C1CCN(C)CC1,,87.5%,108%,97.9%,92.4%,100%,99.2%,58.5%,112%,97%
CC(=O)c1cc(O)ccc1O,,88.9%,93.6%,110%,,90.6%,,92.8%,112%,97.4%
Cc1cc(CO)c(O)c(CO)c1,,90.9%,97.1%,103%,96.8%,95.5%,,21.4%,106%,111%
O=C(O)Cc1cccc2ccccc12,,93.6%,102%,103%,94.6%,106%,,9.03% (active),101%,121%
CC(C)c1ccccc1NC(=O)N1CCC(C(C)C)CC1,,85.6%,127%,,92.3%,99.3%,101%,90.8%,,106%
Cc1cccnc1NC1OC(=O)c2ccccc21 (stereo unspecified),,85.8%,97%,,99.5%,94.7%,104%,99.3%,,105%
Clc1cccc(Cl)c1CSc1nc2ccccc2n2cccc12,,71.8%,103%,97.3%,70.5%,115%,100%,92.9%,,102%
NC(=S)c1c(N)n(C2OC(CO)C(O)C2O)c2ncnc(N)c12 (stereo unspecified),,-40% (active),-4.54% (active),11.3%,,-55.6% (active),-48.9% (active),,-27.4% (active),
